According to PubChem BioAssay:
A number with no mark means an inactive call. The rule behind the calls is not given here.

system: Aerobactin synthetase IucA (Klebsiella pneumoniae hvKP1); assay: IucA enzyme inhibition, primary screen, biochemical, Spectrum library (AID 1346200); settings: malachite green pyrophosphate, A620, at 8 µM, hits give low values;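 note: 100% = wells without compound and 0% = wells lacking enzyme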

Row | SMILES | activity remaining [%]
1 | CC(=O)O[C@H]1CC[C@]2(C)C3CC(=O)[C@]4(C)C(C(C)=O)=CCC4C3CC[C@H]2C1 (stereo not given in full) | 101
2 | CCOc1ccc2nc3cc(N)ccc3c(N)c2c1 | 96.1
3 | CC[C@H]1CN2CCc3cc(OC)c(OC)cc3C2C[C@@H]1CC1NCCc2cc(OC)c(OC)cc21 (stereo not given in full) | 118
4 | CC(C)=CCCC1(C)C=Cc2c(O)c3c(c(CC=C(C)C)c2O1)OC12C(=CC4CC1C(C)(C)OC2(C/C=C(\C)C(N)=O)C4=O)C3=O (stereo not given) | 99.6
5 | CC[C@H]1OC(=O)[C@H](C)[C@@H](O[C@H]2C[C@@](C)(OC)[C@@H](O)[C@H](C)O2)[C@H](C)[C@@H](O[C@@H]2O[C@H](C)C[C@H](N(C)C)[C@H]2O)[C@](C)(O)C[C@@H](C)CN(C)[C@H](C)[C@@H](O)[C@]1(C)O | 104
6 | CC(=O)[C@@]1(O)CCC2C3CCC4=CC(=O)CC[C@]4(C)C3CC[C@@]21C (stereo not given in full) | 72.4
7 | CN1CCC[C@H]1c1cccnc1 | 117
8 | CC(C)=CCc1c2c(c3occ(-c4ccc(O)cc4)c(=O)c3c1O)C=CC(C)(C)O2 | 99.3
9 | CC(=O)O[C@H]1CC[C@@]2(C)C(C[C@@H](OC(C)=O)[C@]3(C)C2CC[C@@]2(C)[C@H](c4ccoc4)OC(=O)[C@H]4O[C@]423)C1(C)C (stereo not given in full) | 82.9
10 | CC(=O)[C@@]1(O)CCC2C3C=C(Cl)C4=CC(=O)[C@@H]5CC5[C@]4(C)C3CC[C@@]21C (stereo not given in full) | 105
11 | CC(=O)Oc1cccc2c1C(=O)c1c(OC(C)=O)cc(C(=O)O)cc1C2=O | 102
12 | COc1cc(O)ccc1C(C)=O | 124
13 | Cc1c(Cl)cccc1Nc1ccccc1C(=O)O | 82.9
14 | O=C(Cn1ccnc1[N+](=O)[O-])NCCO | 111
15 | CNC[C@@H](O)c1ccc(O)c(O)c1 | 115
16 | CN(C/C=C/C#CC(C)(C)C)Cc1cccc2ccccc12 | 114
17 | CCC(=O)OCC(=O)C1(OC(=O)CC)C(C)CC2C3CCC4=CC(=O)C=CC4(C)C3(Cl)C(O)CC21C (stereo not given) | 119
18 | CC1(C)C(=O)[C@@H]2C[C@@]3(O)C4=CC(=O)O[C@@H](c5ccoc5)[C@]4(C)CCC3C(C)(C2=O)[C@H]1CC(=O)O (stereo not given in full) | 98.2
19 | S=c1[nH]c2ccccc2s1 | 99.3
20 | C[C@]12CCC3c4ccc(OS(=O)(=O)O)cc4CCC3C1CCC2=O (stereo not given in full) | 122

Row | SMILES | activity remaining [%]
21 | CC(C)[C@@H]1CC[C@@H](C)C[C@H]1O | 95.9
22 | C[C@H](CCC(=O)O)[C@H]1CCC2C3C(CC[C@@]21C)[C@@]1(C)CC[C@@H](O)C[C@H]1C[C@H]3O (stereo not given in full) | 101
23 | C=C1CCC(C2CC(=O)OC2=O)C(=O)CCC2C1CC2(C)C (stereo not given) | 111
24 | CC(CCC(=O)O)[C@H]1CCC2C3C[C@H](O)[C@@H]4C[C@H](O)CC[C@]4(C)C3CC[C@@]21C (stereo not given in full) | 104
25 | OC1CC2CCCC(C1)N2Cc1ccccc1 (stereo not given) | 93.4
26 | C[C@H]1C(=O)CCC2[C@]3(C)CC[C@@]4(C)C5CC(C)(C)CC[C@]5(C)CC[C@]4(C)C3CC[C@@]21C (stereo not given in full) | 105
27 | COc1cc(C(=O)N2CCOCC2)cc(OC)c1OC | 111
28 | CNCC[C@@H](Oc1ccccc1)c1ccccc1 | 111
29 | O=C(O)CN(CCN(CC(=O)O)CC(=O)O)CC(=O)O | 108
30 | COC(=O)C1=CO[C@@H](O[C@@H]2O[C@H](CO)[C@@H](O)[C@H](O)[C@H]2O)[C@H]2C1C(=O)C[C@@H]2C (stereo not given in full) | 112
31 | COC(=O)C1[C@H]2C[C@H]3c4[nH]c5ccccc5c4CCN3C[C@@H]2CC[C@@H]1O (stereo not given in full) | 112
32 | CC(=O)Oc1cc(-c2coc3cc(OC(C)=O)c(OC(C)=O)c(OC(C)=O)c3c2=O)cc(OC(C)=O)c1OC(C)=O | 88.1
33 | COC(=O)[C@@]1(C)CCC[C@]2(C)c3ccc(O)c(C(C)C)c3CCC12 (stereo not given in full) | 121
34 | COc1cccc2c1C(=O)c1c(O)c3c(c(O)c1C2=O)C[C@@](O)(C(C)=O)C[C@@H]3O[C@H]1C[C@H](N)[C@H](O)[C@H](C)O1 | 75.3
35 | COc1ccc(-c2cc(=O)c3c(O)c(OC)c(OC)c(OC)c3o2)cc1 | 93
36 | O=C(O)c1ccc(S(=O)(=O)N(Cl)Cl)cc1 | 113
37 | CN1C(C(=O)Nc2ccccn2)=C(O)c2sccc2S1(=O)=O | 82.2
38 | COc1c(C(C)C)oc2cc3oc(=O)ccc3cc12 | 102
39 | CCN(CC)CCOC(=O)C(c1ccccc1)c1ccccc1 | 112
40 | O=c1c2cc(O)c(O)cc2oc2cc(O)c(C3O[C@H](CO)[C@H](O)[C@@H](O)[C@H]3O)c(O)c12 (stereo not given in full) | 93.6
